High-throughput results (PubChem BioAssay)
Only some compounds are listed: those with a hit (about 2.4% of all), similar ones and a draw of the others.
POLI inh = DNA polymerase iota (human) inhibition. Q9UNA4. Pol iota fluorescent replication assay, 10 min. Potency, µM (series often up to 115 µM), actives largely listed as inhibitors. 1% of 390,000 active
Target sequence (Q9UNA4 whole entry, looked up): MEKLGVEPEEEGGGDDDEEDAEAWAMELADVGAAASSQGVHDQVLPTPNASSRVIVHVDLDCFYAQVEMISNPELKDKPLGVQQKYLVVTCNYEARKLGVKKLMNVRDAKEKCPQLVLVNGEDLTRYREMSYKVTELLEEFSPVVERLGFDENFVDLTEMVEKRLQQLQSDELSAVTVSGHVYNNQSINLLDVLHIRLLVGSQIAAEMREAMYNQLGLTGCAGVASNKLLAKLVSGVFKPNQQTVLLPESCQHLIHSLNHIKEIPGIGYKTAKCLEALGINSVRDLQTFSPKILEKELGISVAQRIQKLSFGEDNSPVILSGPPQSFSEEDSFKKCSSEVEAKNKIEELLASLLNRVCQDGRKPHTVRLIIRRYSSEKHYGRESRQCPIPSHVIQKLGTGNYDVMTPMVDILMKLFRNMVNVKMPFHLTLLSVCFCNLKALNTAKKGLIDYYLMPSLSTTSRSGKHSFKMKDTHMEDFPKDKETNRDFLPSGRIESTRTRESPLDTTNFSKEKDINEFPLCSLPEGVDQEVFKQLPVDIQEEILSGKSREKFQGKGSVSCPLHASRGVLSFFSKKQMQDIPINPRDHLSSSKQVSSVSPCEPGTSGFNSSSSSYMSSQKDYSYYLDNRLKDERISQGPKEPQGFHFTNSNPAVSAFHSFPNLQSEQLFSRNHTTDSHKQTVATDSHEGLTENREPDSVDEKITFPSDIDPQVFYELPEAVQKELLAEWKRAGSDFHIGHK
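Pol iota at 10 nM preincubated 15 min with compounds at room temperature; reaction started with fluorescent substrate, 50 nM final. Fluorescence read kinetically at 0 and 10 min; buffer-only wells as negative control.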
FEN1 inhibitor = blocks human flap endonuclease 1; P39748; Recombinant FEN1 flap cleavage, fluorescence, 15 min; Potency, µM (top dose mostly 114 µM), most hits filed as inhibitors; 0.35% of 390,000 active; note: nearly all actives have a fitted effect of over 65% in size
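Nuclease activity of 10 nM FEN1 was measured after 15 min of room-temperature exposure to titrated compounds, by adding 50 nM flap substrate and reading plates at 0 and 15 min.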
Pol kappa inh = DNA polymerase kappa (human) inhibition | Potency, µM (highest dose often 107 µM), hits mostly inhibitors | purified Pol kappa, fluorescent DNA synthesis assay, 10 min | Q9UBT6 | 0.53% of 400,000 active
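50 nM final substrate added after 15 min RT preincubation of 10 nM Pol kappa with compound; fluorescence read at 0 and 10 min.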
Pol beta inh = DNA polymerase beta (human) inhibition; Pol beta primer extension/strand displacement, fluorescence kinetic; 1.3% of 340,000 active; P06746; AID 485314; Potency, µM (doses to about 114 µM), hits mostly inhibitors
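Enzyme-only controls used 10 nM Pol beta; buffer lacking enzyme served as negative control. Compound preincubated 15 min, then 50 nM substrate added; 0 and 10 min reads at room temperature.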
WRN inhibitor = WRN helicase (human) inhibition; WRN helicase unwinding, fluorescent forked duplex, kinetic; Potency, µM (doses to about 114 µM), most hits filed as inhibitors; AID 651768; Q14191; 0.46% of 360,000 active; note: nearly all actives have a fitted effect of over 55% in size
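Kinetic fluorescence helicase assay: unwinding of a quenched forked DNA duplex (100 nM final) with 2 mM ATP final raises red fluorescence (525/598 nm). Compounds sat 15 min at room temperature with 20 nM WRN beforehand.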
POLH inh = inhibitors of human DNA polymerase eta | recombinant Pol eta, fluorescent DNA replication assay | Potency, µM (titrated, usually from 114 µM), hits mostly inhibitors | 1.2% of 390,000 active
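Pol eta (10 nM) was preincubated with compounds for 15 min at room temperature, after which fluorescent replication substrate (50 nM final) was added to start the reaction. Fluorescence was read kinetically at 0 and 10 min.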
Each line names hits and unclear results; the compound was inactive in the other large screens. Calls come from the whole dose curve; as a rule, active = well fitted curve in the direction sought with a large enough effect; inconclusive = small, poorly fitted or top-dose-only effect, or another doubt; inactive = no such curve, though single readings can be large; an effect the other way counts as inactive or inconclusive.

Cc1onc(-c2ccccc2)c1C(=O)NCc1ccccn1	none
CCNc1nc(NC(C)C)nc(Nn2cnnc2)n1	Pol beta inh 35µM
CCOc1cccc(-c2cc(C(=O)N3N=C(C)CC3(O)C(F)F)c3ccccc3n2)c1 (centres undefined)	none
NC(=O)CC(NC(=O)c1ccccc1)c1ccc(NCCCN2CCCC2=O)c([N+](=O)[O-])c1 (centres undefined)	POLI inh inconclusive, Pol beta inh 79µM
Cc1oc(-c2ccc(Cl)cc2)cc1-c1nn2c(-c3ccco3)nnc2s1	Pol beta inh 20µM (no result: POLI inh, FEN1 inhibitor, Pol kappa inh, WRN inhibitor, POLH inh)
O=C(Nc1nccs1)c1ccc(S(=O)(=O)N2CCOCC2)cc1	FEN1 inhibitor 79µM
C1CCC(CNc2c3c(nc4nnnn24)CCCC3)CC1	none
O=S(=O)(Nc1nc(-c2ccccc2)cs1)c1cc(Cl)ccc1Cl	POLI inh inconclusive, Pol beta inh 45µM, POLH inh inconclusive
CCC(C)[C@H](NC(=O)N1CC(=O)Nc2ccccc21)C(=O)N1CCC[C@H]1C(=O)O (some centres undefined)	POLI inh 79.4µM
CCC1Nc2ncnc(N3CCCCC3)c2N(Cc2ccc(Br)cc2)C1=O (centres undefined)	none (no result: Pol beta inh)
CCCC(=O)N1CCCC1(C)C(=O)Nc1cc(C)ccc1C (centres undefined)	none (no result: POLI inh, FEN1 inhibitor, Pol kappa inh, Pol beta inh, POLH inh)
Cc1ccc(C(=O)c2cn(Cc3ccc(F)cc3)c3nc(C)ccc3c2=O)cc1	POLI inh 79µM (no result: WRN inhibitor)
CC(C)C(C)(C#N)NC(=O)CSc1nc2scc(-c3ccco3)c2c(=O)n1-c1ccccc1 (centres undefined)	POLI inh inconclusive, Pol beta inh 28µM
C[C@@H]1NC(=O)[C@H](CC(N)=O)NC(=O)c2cc([N+](=O)[O-])cc(I)c2OCC[C@@H](C(=O)NC(CC(=O)O)C(N)=O)NC1=O (some centres undefined)	POLI inh inconclusive, Pol kappa inh 79µM, POLH inh 20µM
C[C@]12CC[C@H](O)CC1=CCC1C2CC[C@@]2(C)C1CC[C@@H]2NCc1ccccc1 (some centres undefined)	none (no result: POLI inh, FEN1 inhibitor, Pol kappa inh, Pol beta inh)
COc1cc(C=O)ccc1OCc1cn(CC(=O)c2ccc(O)cc2)nn1	none (no result: Pol beta inh)
CCCCN(C(=O)Cn1ncc(Cl)c(Cl)c1=O)c1c(N)n(CC(C)C)c(=O)[nH]c1=O	POLI inh 15.8µM, Pol kappa inh 70.8µM, Pol beta inh 22.4µM, POLH inh 28.2µM
Cc1cc(NC(=O)C(C)Sc2nnc(NCc3ccco3)s2)no1 (centres undefined)	POLI inh 40µM, POLH inh inconclusive (no result: Pol beta inh)
O=[N+]([O-])c1cc(C(F)(F)F)ccc1-n1nnc2ccccc21	none
CCOC(=O)N1CCN(S(=O)(=O)N2CCCC(C(=O)NCCc3ccc(OC)c(OC)c3)C2)CC1 (centres undefined)	none
O=C(CN1CCN(C(=O)c2ccco2)CC1)N1CCc2[nH]c3ccccc3c2C1	none
COc1ccc(C(=O)NCc2nnc(SCC(=O)Nc3ccccc3OC)o2)cc1	none
CSCCOC(=O)c1[nH]c2c(c1C)C(=O)CC(c1ccco1)C2 (centres undefined)	POLI inh inconclusive, FEN1 inhibitor inconclusive, Pol kappa inh 32µM, Pol beta inh 7.9µM, WRN inhibitor 56µM, POLH inh 18µM
CCOC(=O)CNC(=O)c1cc2c(=O)n3cccc(C)c3nc2n1C	Pol beta inh 71µM (no result: WRN inhibitor)
Cc1ccc(S(=O)(=O)Cc2ccc(C(=O)N3CCN(c4cc(C)ccc4C)CC3)o2)cc1	POLI inh inconclusive, Pol beta inh 40µM
COc1cccc(N2C(=O)C(c3ccccc3)=C(c3nc4ccccc4s3)C2NC(C)=O)c1 (centres undefined)	Pol beta inh 89µM
COc1ccc(-n2nc3c(N4CCCC(C(=O)NCc5ccc(C)cc5)C4)nnc(C)c3c2C)cc1 (centres undefined)	FEN1 inhibitor inconclusive, Pol beta inh 15.8µM, POLH inh inconclusive (no result: WRN inhibitor)
Cc1cc(C)c(C)c(S(=O)(=O)N[C@@H](C)C(=O)OCc2cc(=O)n3cc(Br)ccc3n2)c1C	POLI inh 50µM, Pol kappa inh inconclusive, Pol beta inh 8.9µM, POLH inh inconclusive
O=S(=O)(c1ccc(Br)cc1)c1nc(-c2ccco2)oc1SCc1ccccc1Cl	POLI inh 79µM, Pol kappa inh inconclusive (no result: WRN inhibitor)
COc1cccc(N2CCN(C3C4CC5CC(C4)CC3C5)CC2)c1 (centres undefined)	POLI inh inconclusive
CC(C)N1CCN(Cc2ccccc2-c2ccco2)CC1CCO (centres undefined)	none
Cc1cccc(NC(=O)CN2C(=O)N/C(=C/c3ccc(C)s3)C2=O)c1	none
C=CCn1c(NC(=O)c2ccccc2Cl)c(C#N)c2nc3ccccc3nc21	POLI inh inconclusive, FEN1 inhibitor inconclusive, POLH inh 32µM
CCOC(=O)/C=C1\SCC(=O)N1CC(=O)c1ccc[nH]1	POLI inh inconclusive, Pol kappa inh inconclusive, Pol beta inh 20µM, POLH inh inconclusive
COc1ccc(-c2ccc3c(N)c(C(=O)c4ccc(OC)c(OC)c4)sc3n2)cc1	POLH inh inconclusive
C#CCOCCOCCOCCNc1nc(N2CCN(C(=O)CCCCCCCCCCNC(=O)Cn3cc(C[C@@H](C)O)nn3)CC2)nc(N2CCN(C(=O)CCCCCCCCCCNC(=O)[C@@H]([C@H](C)CC)n3cc(CCCCCN)nn3)CC2)n1	POLI inh inconclusive, FEN1 inhibitor inconclusive, WRN inhibitor inconclusive, POLH inh 89.1µM (no result: Pol beta inh)
O=C(O)c1ccc2c3n(nc2c1)-c1ccc(Cl)cc1CO3	POLI inh 16µM, Pol kappa inh 32µM, Pol beta inh 20µM
C=CCc1cccc2cc(C(=O)N(C)C)c(=O)oc12	none
COCCn1c(SCC(=O)c2c(N)n(C)c(=O)n(C)c2=O)nc2ccccc21	POLH inh inconclusive
FC(F)c1nc2ccccc2[nH]1	Pol beta inh 50µM
COc1cccc(/C(=N/O)C2CC2c2ccc(Cl)cc2)c1 (centres undefined)	none
CC(=O)Nc1ccc(OCCOc2ccc(/C=C3/C(=N)N4C=CSC4=NC3=O)cc2)cc1	POLI inh inconclusive
COc1ccc2[nH]c(=O)c(CN(C3CCCCC3)C(c3nnnn3Cc3ccco3)C(C)C)cc2c1 (centres undefined)	POLI inh 16µM, Pol kappa inh inconclusive, Pol beta inh 35µM, WRN inhibitor inconclusive, POLH inh 18µM
Cc1nn(CCCC(=O)NCc2ccccc2)c(=O)c2nn(-c3ccccc3)c(C)c12	none
O=C(N/C(=C/c1ccco1)C(=O)N1CCOCC1)c1ccccc1Br	none
